The structures appear in SMILES notation. Activity calls are given as the source filed them. Calls come from the whole dose curve; as a rule, active = well fitted inhibition curve with a large enough effect; inconclusive = small, poorly fitted or top-dose-only effect; inactive = no such curve, though single readings can be large or run the other way.

This assay is described as follows: qHTS assay for measurement of the activity of small molecule inhibitors on Zika virus induced Caspase-3 activity in human astrocytoma cells (AID 1224859). The conditions noted are these: SNB-19 ZIKV-induced caspase-3/7, luminescence, 6 h; series mostly up to 45.7 µM. Put shortly:
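Readout is luminescence from Caspase-Glo 3/7 added after a 6 h ZIKV infection (2 FFU/cell) of compound-pretreated (1 h) SNB-19 cells; data expressed as % inhibition versus uninfected and infected wells.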
Background: In qHTS, concentration-response curves come from the screen itself.
For the compound `Cc1nnc2n1-c1sc(CCC(=O)N3CCOCC3)cc1C(c1ccccc1Cl)=NC2`, the call was inactive.
The same measure for `CCCOC(=O)Cc1ccc(OCC(=O)N(CC)CC)c(OC)c1`: “inactive”.
Under `CC[C@H](O)C(C[C@H](C)N(C)C)(c1ccccc1)c1ccccc1` stands “inactive”.
The same measure for `COc1ccc(C(=O)N2CCCC2=O)cc1`: “inactive”; for `CC(CC(C#N)(c1ccccc1)c1ccccc1)N(C)C` (stereo not drawn): “inactive”.
For the compound `CCOC(C(=O)OCCN(C)C)(c1ccccc1)c1ccccc1`, the call was inactive.
The same measure for `CN1C(=O)CN=C(c2ccccc2)c2cc(Cl)ccc21`: “inactive”; for `CC(C)=CCN1CC[C@@]2(C)c3cc(O)ccc3C[C@@H]1[C@@H]2C`: “inactive”.
The same measure for `Cc1cccc(Cc2cnc[nH]2)c1C`: “inactive”; for `COc1cc(C[C@@H](C)N)c(OC)cc1Br`: “inactive”; for `CC(=O)OC1(c2ccccc2)CCN(CCc2ccccc2)CC1`: “inactive”.
The same measure for `CC(C(O)c1ccccc1)N(C)C/C=C/c1ccccc1` (stereo not drawn): “inactive”; for `CCN1CCCC1CNC(=O)C(O)(c1ccccc1)c1ccccc1` (stereo not drawn): “inactive”; for `C[C@H]1CNCCc2ccc(Cl)cc21`: “inactive”.
Take `C[C@@H]1C[C@@H]([C@H](O)CC2CC(=O)NC(=O)C2)C(=O)[C@@H](C)C1`: the compound was classed as inactive.
The same measure for `CN1C2CCC(C)(C)C1CC(OC(=O)C(O)(c1cccs1)c1cccs1)C2` (stereo not drawn): “inactive”; for `CC(Cc1ccccc1)NCCCCl` (stereo not drawn): “inactive”.
On to `O=C(CCl)c1ccc(Cl)cc1Cl`, for which the compound was called inactive.
Under `CCC(OC(C)=O)C(CC(C)NC)(c1ccccc1)c1ccccc1` (stereo not drawn) stands “inactive”; under `CC[C@H]1C[C@@H]2C[C@H]3c4[nH]c5ccc(OC)cc5c4CCN(C2)[C@@H]13`, “inactive”; under `COC(=O)C1=CCCN(C)C1`, “inactive”.
As for `O=c1[nH]c2cc(Cl)ccc2n1C1CCNCC1`, the compound was classed as inactive.
Under `CN(C)CCc1c[nH]c2cccc(O)c12` stands “inactive”.
The same measure for `O=C(N[C@H]1N=C(c2ccccc2F)c2cccc3c2N(CC3)C1=O)c1cc2ccccc2[nH]1`: “inactive”; for `COc1cc(CC(C)N)c(OC)cc1Br` (stereo not drawn): “inactive”.
Under `CCOC(=O)c1ncn2c1CN(C)C(=O)c1c(I)cccc1-2` stands “inactive”; under `O=C(CCCCl)c1ccc(F)cc1`, “inactive”.
For `CCc1ccc(C2CCNCC2)cc1`, the compound was called inactive.
As to `CCC(=O)C(CCN(C)C)(c1ccccc1)c1ccccc1`, the result was inactive.
The same measure for `O=C(O)CCCCCCNC1c2ccccc2CCc2ccccc21`: “inactive”; for `c1ccc2c(c1)Sc1ccccc1N2CC1CN2CCC1CC2` (stereo not drawn): “inactive”; for `COc1ccc(OC)c(CC(C)N)c1` (stereo not drawn): “inactive”.
Under `Cc1nnc2n1-c1sc(CCc3ccc(CC(C)C)cc3)cc1C(c1ccccc1Cl)=NC2C` (stereo not drawn) stands “inactive”; under `CCOC(=O)C1(c2ccccc2)CCN(CCc2ccc(N)cc2)CC1`, “inactive”; under `CCCCC1C(=O)NC(=O)N(C2CCCCC2)C1=O` (stereo not drawn), “inactive”.
Under `CN1CCC(N(Cc2ccccc2)c2ccccc2)CC1` stands “inactive”.
With `Cc1nc2ccccc2c(=O)n1-c1ccccc1Cl`, the compound was called inactive.
The same measure for `O=C(O)c1nn(Cc2ccc(Cl)cc2Cl)c2ccccc12`: “inactive”.
